# Assay results published in PubChem BioAssay AID1032 (The Scripps Research Institute Molecular Screening Center, 2008).
# Hit rate of the full screen: of about 200,000 compounds, about 670 (0.34%) were called active. No stated cut-off is given here; in the data, active means activation above about 22%; inactive means the rest. This excerpt belongs to a sample that is enriched for actives.
# Biological target: Peroxisome proliferator-activated receptor gamma (Homo sapiens) (UniProt P37231)
# Test: compounds enhancing SRC-2 coactivator binding to PPARgamma – biochemical, HTS, primary screen (AID 1032);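 further: 0% = vehicle and 100% = reference agonist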
# Settings: PPARgamma LBD-SRC-2 recruitment, at 8 µM, active compounds read high
# Peroxisome proliferator-activated receptor gamma (Homo sapiens), sequence (P37231 whole entry, looked up): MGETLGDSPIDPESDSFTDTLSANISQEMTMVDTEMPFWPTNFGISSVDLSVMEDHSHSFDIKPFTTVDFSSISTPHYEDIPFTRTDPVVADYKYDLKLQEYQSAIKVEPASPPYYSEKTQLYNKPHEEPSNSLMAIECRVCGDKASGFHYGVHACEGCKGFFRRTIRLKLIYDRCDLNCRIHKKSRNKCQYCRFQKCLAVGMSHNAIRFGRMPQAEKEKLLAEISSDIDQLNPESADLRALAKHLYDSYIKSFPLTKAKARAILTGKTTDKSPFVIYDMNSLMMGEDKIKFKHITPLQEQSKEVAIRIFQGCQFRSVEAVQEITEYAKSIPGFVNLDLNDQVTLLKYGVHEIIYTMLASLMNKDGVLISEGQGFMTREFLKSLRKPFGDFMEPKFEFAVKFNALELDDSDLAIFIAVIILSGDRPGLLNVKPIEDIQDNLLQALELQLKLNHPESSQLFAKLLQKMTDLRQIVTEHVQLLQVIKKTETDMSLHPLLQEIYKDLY
row,Compound,activation
1,COc1cc(-n2c(=S)[nH]c3ccc(C)cc3c2=O)c(Cl)cc1Cl,24.8% (active)
2,CN(C)/C=C(\C=[N+](C)C)c1[nH]ncc1[N+](=O)[O-],3.67% (inactive)
3,CSC1=NP(=S)(SC)N(C)c2nc3n(c21)CCC3 (stereo not given),76.2% (active)
4,CC(C)CN1CCN(Cc2ccccc2C(F)(F)F)CC1CCO (stereo not given),-9.41% (inactive)
5,O=C1NC(=O)N(c2ccccc2)C(=O)/C1=C/c1ccc([N+](=O)[O-])s1,0.92% (inactive)
6,Cc1ccsc1C(=O)C1CCCN(Cc2ccc(O)cc2)C1 (stereo not given),4.16% (inactive)
7,O=C(Cc1ccccc1[N+](=O)[O-])N1CCN(Cc2ccc3c(c2)OCO3)CC1,0.02% (inactive)
8,COc1ccc(CN2C(=O)NC(=O)/C(=C\c3ccc(OC)c(OC)c3OC)C2=O)cc1,11% (inactive)
9,CCN1CCN(c2ccc([N+](=O)[O-])cc2C#N)CC1,6.97% (inactive)
10,Cc1cccc2c(CCN)c[nH]c12,0.78% (inactive)
